Source: PubChem BioAssay (NCI)
This is part of a sample that, as a whole, favours compounds with a hit. Of some 83,000 tested, about 20% had one in any assay.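 Method: cells in 96-well plates; compound added at one concentration; 48 h incubation; percent growth measured; values under 10 scored active.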 Calls of active or inactive are those of the source.

Key:
Assay in all cases: NCI-60 one-dose screen, 48 h (100 = growth as untreated, 0 = no growth, -100 = all killed)
Conditions in all cases: 10 µM unless noted
NCI-H23 lung = test system: NCI-H23 lung
NCI-H226 lung = test system: NCI-H226 lung
NCI-H322M lung = test system: NCI-H322M lung
HOP-62 NSCLC = test system: HOP-62 NSCLC
NCI-H460 lung = test system: NCI-H460 lung
HOP-92 NSCLC = test system: HOP-92 NSCLC
NCI-H522 lung = test system: NCI-H522 lung
A549/ATCC NSCLC = test system: A549/ATCC NSCLC
786-0 renal = test system: 786-0 renal
COLO 205 colon = test system: COLO 205 colon
DU-145 prostate = test system: DU-145 prostate
K-562 leukemia = test system: K-562 leukemia
MALME-3M melanoma = test system: MALME-3M melanoma
MDA-MB-231 breast = test system: MDA-MB-231 breast
RXF 393 renal = test system: RXF 393 renal
SF-268 CNS = test system: SF-268 CNS
SF-295 CNS = test system: SF-295 CNS
SF-539 CNS = test system: SF-539 CNS
UACC-257 melanoma = test system: UACC-257 melanoma
M14 melanoma = test system: M14 melanoma

Row | Structure (SMILES) | growth (NCI-H23 lung) | growth (NCI-H226 lung) | growth (NCI-H322M lung) | growth (HOP-62 NSCLC) | growth (NCI-H460 lung) | growth (HOP-92 NSCLC) | growth (NCI-H522 lung) | growth (A549/ATCC NSCLC) | growth (786-0 renal) | growth (COLO 205 colon) | growth (DU-145 prostate) | growth (K-562 leukemia) | growth (MALME-3M melanoma) | growth (MDA-MB-231 breast) | growth (RXF 393 renal) | growth (SF-268 CNS) | growth (SF-295 CNS) | growth (SF-539 CNS) | growth (UACC-257 melanoma) | growth (M14 melanoma)
1 | Cn1c(O)c(C=NCCN=Cc2c(O)n(C)c(=O)n(C)c2=O)c(=O)n(C)c1=O | 97% (inactive) | 92.3% (inactive) | 89.3% (inactive) | 90.7% (inactive) | 107% (inactive) | 86.2% (inactive) | 105% (inactive) | 100% (inactive) | 113% (inactive) | 101% (inactive) | 110% (inactive) | 34.5% (inactive) | 90.4% (inactive) | 101% (inactive) | 111% (inactive) | 105% (inactive) | 101% (inactive) | 93.9% (inactive) | 101% (inactive) | 102% (inactive)
2 | CO[C@H]1/C=C(/C)CCC[C@H](C)[C@H](O)[C@@H](C)C(=O)C(C)(C)[C@@H](O)CC(=O)O[C@@H]1/C(C)=C/c1csc(C)n1 | 34.7% (inactive) | 50.3% (inactive) | 12.8% (inactive) | 29.4% (inactive) | 6.16% (active) | 66.6% (inactive) | -29.1% (active) | 17.5% (inactive) | 57.1% (inactive) | -53% (active) | -48.1% (active) | 13.9% (inactive) | 45.2% (inactive) | 10.3% (inactive) | -23.4% (active) | 36.5% (inactive) | -17.8% (active) | 1.38% (active) | 56.2% (inactive) | 3.27% (active)
3 | CCOC(=O)CSc1ncnc2c1c(-c1ccccc1)c(-c1ccccc1)n2-c1ccc(C)cc1 | 75% (inactive) | 77.8% (inactive) | 94.4% (inactive) | 64.8% (inactive) | 76.6% (inactive) | 49.4% (inactive) | 47.3% (inactive) | 72.5% (inactive) | 80.9% (inactive) | 63.7% (inactive) | 74.4% (inactive) | 38% (inactive) | 62.1% (inactive) | 85.7% (inactive) | 105% (inactive) | 86.2% (inactive) | 76.2% (inactive) | 86.2% (inactive) | 51.9% (inactive) | 75.6% (inactive)
4 | COc1ccc(NC(=O)c2sc3nc(C)c(C(=O)/C=C/c4cccc(OC)c4)cc3c2N)cc1 | 54.6% (inactive) | 71.8% (inactive) | 18% (inactive) | 61.8% (inactive) | -7.38% (active) | 90.9% (inactive) | 39.2% (inactive) | 13.2% (inactive) | 10.9% (inactive) | 45.9% (inactive) | 21.9% (inactive) | 12.7% (inactive) | 94.1% (inactive) | 53.2% (inactive) | -11.4% (active) | 34.4% (inactive) | 26.9% (inactive) | 71.2% (inactive) | 87.9% (inactive) | 70.3% (inactive)
5 | CCN(CC)c1ccc(/C=C/C(=O)c2ccc(Nc3nc(Nc4ccccc4)nc(Nc4ccccc4)n3)cc2)cc1 | 62.5% (inactive) | 63.8% (inactive) | 62.4% (inactive) | 50.8% (inactive) | 24.8% (inactive) | 24.2% (inactive) | 46.8% (inactive) | 37.6% (inactive) | 61.8% (inactive) | 27.9% (inactive) | 51.6% (inactive) | 22.5% (inactive) | 43.2% (inactive) | 52.8% (inactive) | 10.6% (inactive) | 62.1% (inactive) | 1.72% (active) | 61.2% (inactive) | 73.1% (inactive) | 54.1% (inactive)
6 | O=c1oc2c(cnc3ccccc32)cc1-c1ccsc1 | 99.8% (inactive) | 97.8% (inactive) | 110% (inactive) | 92.3% (inactive) | 99.9% (inactive) | 82.4% (inactive) | 97.4% (inactive) | 105% (inactive) | 97.1% (inactive) | 112% (inactive) | 104% (inactive) | 92.8% (inactive) | 101% (inactive) | 101% (inactive) | 105% (inactive) | 94.6% (inactive) | 103% (inactive) | 93.4% (inactive) | 101% (inactive) | 101% (inactive)
7 | c1ccc(C2=NN[C@H](c3cn(-c4ccccc4)nc3-c3ccccc3)C2)cc1 | 59.3% (inactive) | 25.5% (inactive) | 47.8% (inactive) | -14.5% (active) | 29% (inactive) | 34.6% (inactive) | 75.6% (inactive) | 17.1% (inactive) | 6.85% (active) | 66.5% (inactive) | 56.1% (inactive) | 85.2% (inactive) | 53.4% (inactive) | 14% (inactive) | 32.1% (inactive) | 52% (inactive) | -23.8% (active) | 38.5% (inactive) | 65.2% (inactive) | 45.6% (inactive)
8 | CC(C)(C)n1cc(-c2ccnc(NCCNS(=O)(=O)c3cccc4ccccc34)c2)c(-c2cccc(F)c2)n1 | 0.565% (active) | -25.7% (active) | 20.8% (inactive) | 26.4% (inactive) | -26.9% (active) | -19.3% (active) | -38.9% (active) | 16.3% (inactive) | -91.4% (active) | -67.9% (active) | 4.18% (active) | -30% (active) | -73.1% (active) | -8.01% (active) | -52.3% (active) | 29.5% (inactive) | -68.7% (active) | -74.8% (active) | -8.81% (active) | -19% (active)
9 | CCCC(O)Cn1ncc(C(=O)OCC)c1NC(=O)NCc1ccccc1F (stereo not given) | 81.1% (inactive) | 96.8% (inactive) | 95.6% (inactive) | 105% (inactive) | 97.8% (inactive) | 92.1% (inactive) | 57% (inactive) | 82.4% (inactive) | 95.6% (inactive) | 116% (inactive) | 99.7% (inactive) | 66.7% (inactive) | 98.9% (inactive) | 91.3% (inactive) | 101% (inactive) | 96.3% (inactive) | 89.9% (inactive) | 107% (inactive) | 72.4% (inactive) | 93.1% (inactive)
10 | Clc1ccc(Sc2cnc(-c3ccccc3)o2)cc1 | 95.5% (inactive) | 106% (inactive) | 91.9% (inactive) | 94.4% (inactive) | 110% (inactive) | 86.1% (inactive) | 99.2% (inactive) | 92% (inactive) | 93.9% (inactive) | 110% (inactive) | 104% (inactive) | 98.2% (inactive) | 102% (inactive) | 97.2% (inactive) | 115% (inactive) | 93.5% (inactive) | 97.4% (inactive) | 96% (inactive) | 93.6% (inactive) | 107% (inactive)
11 | CCOC(=O)c1cn2ncnc(Oc3ccc(NC(=O)NC4CCCCC4)c(Cl)c3)c2c1C | 68.8% (inactive) | 92.6% (inactive) | 85.2% (inactive) | 79.9% (inactive) | 96.4% (inactive) | 86.8% (inactive) | 67.1% (inactive) | 58.7% (inactive) | 81.6% (inactive) | 96.9% (inactive) | 96% (inactive) | 82.6% (inactive) | 58% (inactive) | 58.2% (inactive) | 83.8% (inactive) | 84.9% (inactive) | 96.7% (inactive) | 51.2% (inactive) | 90% (inactive) | 83.9% (inactive)
12 | CCN1CCN(Cc2cn(CC(=O)Nc3ccc4c(ccn4Cc4ccccc4)c3)nn2)CC1 | 104% (inactive) | 91.8% (inactive) | 98.8% (inactive) | 96% (inactive) | 114% (inactive) | 87.6% (inactive) | 99.9% (inactive) | 102% (inactive) | 97.8% (inactive) | 99.4% (inactive) | 105% (inactive) | 94.8% (inactive) | 99.5% (inactive) | 91.5% (inactive) | 111% (inactive) | 95.9% (inactive) | 105% (inactive) | 102% (inactive) | 103% (inactive) | 98.7% (inactive)
13 | COc1cc2c(c(OC)c1OC)-c1ccc(OC)c(=O)cc1[C@@H](NC(=O)CCl)CC2 | 5.73% (active) | 12.5% (inactive) | 52.1% (inactive) | 40.4% (inactive) | -5.39% (active) | 10% (inactive) | -27.4% (active) | 13% (inactive) | 14.6% (inactive) | -71.9% (active) | -18% (active) | 22.1% (inactive) | 91.8% (inactive) | 4.86% (active) | -12.6% (active) | 23.2% (inactive) | 25.1% (inactive) | 4.53% (active) | 60.1% (inactive) | -47.2% (active)
